In the supplement of paper PMC6522484:
± gives the standard deviation of the averaged measurements.

Assays:
DLD1 [1] = test: cell viability (CellTiter-Glo) relative to plate median (fraction of plate median); higher = more viable cells; settings: 5 µM; treatment time 24 h; reporter: 7TFP
Summary of the method: (§1)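 Stable lentiviral TCF/Wnt firefly luciferase reporters (7TFP or TCF4/Wnt) were present in the colorectal cancer cell lines used. These cells received library compounds at a final 5 µM for 24 h, and parallel plates were read for firefly luciferase or CellTiterGlo luminescence. Each well was normalised to the plate median, and the value reported is the mean of two independent replicates.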

HCT116 = test: as above; settings: 5 µM; treatment time 24 h; reporter: TCF4/Wnt
Summary of the method: as §1

SW480 [2] = test: as above; settings: 5 µM; treatment time 24 h; reporter: 7TFP
Summary of the method: as §1

DLD1 [3] = test: TCF/Wnt firefly luciferase reporter signal relative to plate median (fraction of plate median); higher = higher Wnt reporter signal; settings: 5 µM; treatment time 24 h; reporter: 7TFP
Summary of the method: as §1

SW480 [4] = test: as above; settings: 5 µM; treatment time 24 h; reporter: 7TFP
Summary of the method: as §1

Row | Compound | cell viability (DLD1 [1]) | cell viability (HCT116) | cell viability (SW480 [2]) | TCF/Wnt firefly luciferase reporter signal (DLD1 [3]) | TCF/Wnt firefly luciferase reporter signal (SW480 [4])
1 | COc1ccc2c(c1OC)C(=O)O[C@H]2[C@H]1c2cc3c(cc2CCN1C)OCO3 | 1.06 ± 0.09 | 1.04 ± 0.061 | 0.9915 ± 0.0078 | 1.08 ± 0.028 | 1.03 ± 0.069
2 | COc1cc2c3cc1Oc1c(OC)c(OC)cc4c1[C@@H](Cc1cccc(c1)Oc1ccc(c(O)c1)C[C@@H]3N(C)CC2)N(C)CC4 | 1.03 ± 0.045 | 1 ± 0.028 | 1.12 ± 0.05 | 0.9605 ± 0.00071 | 1.12 ± 0.064
3 | FC(F)(F)c1cccc(N2CCNCC2)c1 | 1.04 ± 0.13 | 1.05 ± 0.086 | 1.02 ± 0.014 | 0.943 ± 0.015 | 1.02 ± 0.045
4 | CNNC | 0.936 ± 0.021 | 0.866 ± 0.11 | 0.945 ± 0.017 | 1.03 ± 0.14 | 0.894 ± 0.14
5 | C/C=C(/C)C(=O)O[C@H]1CC[C@@]2(C)[C@@H]3CC[C@H]4[C@]5(O)C[C@H](O)[C@@]6(O)[C@@H](CN7C[C@@H](C)CC[C@H]7[C@@]6(C)O)[C@]5(O)C[C@@]42O[C@]13O | 0.994 ± 0.037 | 0.995 ± 0.021 | 0.946 ± 0.017 | 0.952 ± 0.036 | 0.9235 ± 0.0078
6 | CC1=NCCc2c1[nH]c1cc(O)ccc21 | 0.971 ± 0.069 | 1.01 ± 0.11 | 1.02 ± 0.014 | 1.02 ± 0.17 | 0.988 ± 0.031
7 | CN1CCc2cc3c(cc2[C@H]1[C@@H]1OC(=O)c2c1ccc1c2OCO1)OCO3 | 1.06 ± 0.014 | 1.07 ± 0.13 | 1.05 ± 0.05 | 0.9 ± 0.011 | 1.045 ± 0.0071
8 | O=[N+]([O-])c1cc([As](=O)(O)O)ccc1O | 1.07 ± 0.14 | 1.07 ± 0.14 | 1.075 ± 0.0071 | 1.01 ± 0.19 | 0.959 ± 0.1
9 | COc1cc2c(c3oc4cccc(O)c4c(=O)c13)[C@@H]1C=CO[C@@H]1O2 [Sterigmatocystin] | 1.1 ± 0.16 | 1.17 ± 0.014 | 1.08 ± 0.057 | 0.845 ± 0.25 | 0.902 ± 0.077
10 | N#Cc1c(Cl)c(Cl)c(Cl)c(C#N)c1Cl | 0.687 ± 0.075 | 0.465 ± 0.13 | 1.01 ± 0.052 | 0.293 ± 0.14 | 0.286 ± 0.15
11 | CNc1ccccc1C(=O)O | 0.923 ± 0.12 | 0.85 ± 0.12 | 1.004 ± 0.0085 | 0.931 ± 0.088 | 1.1 ± 0.078
12 | CC[C@@]1(O)C(=O)OCc2c1cc1n(c2=O)Cc2cc3ccccc3nc2-1 | 0.91 ± 0.094 | 0.292 ± 0.067 | 0.925 ± 0.041 | 1.01 ± 0.12 | 0.911 ± 0.016
13 | CN1C[C@H](C(=O)N[C@]2(C)O[C@@]3(O)[C@@H]4CCCN4C(=O)[C@H](Cc4ccccc4)N3C2=O)C[C@@H]2c3cccc4[nH]cc(c34)C[C@H]21 | 0.89 ± 0.098 | 0.878 ± 0.054 | 1 ± 0.037 | 0.9 ± 0.052 | 0.884 ± 0.0057
14 | C=C(C)[C@H]1Cc2c(ccc3c2O[C@@H]2COc4cc(OC)c(OC)cc4[C@@H]2C3=O)O1 | 0.851 ± 0.054 | 0.637 ± 0.11 | 1.01 ± 0.05 | 0.738 ± 0.04 | 0.753 ± 0.17
15 | COc1ccc(C(=O)N2CCCC2=O)cc1 | 1.01 ± 0.018 | 0.957 ± 0.025 | 1.045 ± 0.0071 | 1.08 ± 0.021 | 1.07 ± 0.014
16 | COc1cc2c(cc1OC)[C@@H]1C(=O)c3ccc(OC)c(CC=C(C)C)c3O[C@@H]1CO2 | 0.943 ± 0.11 | 0.849 ± 0.042 | 0.992 ± 0.011 | 0.848 ± 0.069 | 0.947 ± 0.13
17 | CCCC(C)(COC(N)=O)COC(=O)NC(C)C (stereo not given) | 1.06 ± 0.014 | 0.994 ± 0.14 | 0.97 ± 0.0042 | 0.887 ± 0.088 | 0.992 ± 0.082
18 | NCC(=O)c1ccccc1 | 0.981 ± 0.11 | 0.999 ± 0.059 | 0.983 ± 0.018 | 0.851 ± 0.14 | 0.917 ± 0.2
19 | CNC(C)(C)Cc1ccccc1 | 1.02 | 1.01 ± 0.021 | 1.06 ± 0.014 | 1.09 | 0.932 ± 0.04
20 | CNC(=O)Oc1ccccc1OC(C)C | 0.98 ± 0.0071 | 0.983 ± 0.0042 | 0.986 ± 0.014 | 0.913 ± 0.19 | 1.01 ± 0.016
21 | CC(C)(C)[C@]1(O)C[C@@H]2OC(=O)C[C@@]23C(=O)O[C@@H]2OC(=O)[C@H](O)[C@]213 | 0.922 ± 0.033 | 1.03 ± 0.05 | 1.01 ± 0.077 | 1.17 ± 0.042 | 1.07 ± 0.1
22 | CC[C@@]1(O)C[C@H](O[C@H]2C[C@H](N(C)C)[C@H](O[C@H]3C[C@@H]4O[C@H]5CC(=O)[C@H](C)O[C@H]5O[C@@H]4[C@H](C)O3)[C@H](C)O2)c2c(cc3c(c2O)C(=O)c2c(O)ccc(O)c2C3=O)[C@H]1C(=O)OC [Cinerubin-B] | 1.04 ± 0.12 | 0.993 ± 0.067 | 1.01 ± 0.028 | 0.991 ± 0.15 | 1.07 ± 0.028
23 | CC(C)=CCCC1(C)C=Cc2c(O)c3c(c(CC=C(C)C)c2O1)OC12C(CC4CC1C(C)(C)OC2(C/C=C(/C)C(=O)O)C4O)C3=O (stereo not given) | 0.979 ± 0.087 | 1.04 ± 0.014 | 1.08 ± 0.028 | 0.975 ± 0.027 | 0.807 ± 0.036
24 | O=C(O)CCCc1ccc(N(CCCl)CCCl)cc1 | 1.02 ± 0.035 | 0.958 ± 0.011 | 1.02 ± 0.067 | 0.974 ± 0.037 | 0.966 ± 0.0028
25 | CC(=O)Nc1cc([As](=O)(O)O)ccc1O | 1.04 ± 0.064 | 0.994 ± 0.023 | 1.02 | 1.13 ± 0.085 | 0.973 ± 0.038
26 | CO[C@]12C[C@@H](COC(=O)c3cncc(Br)c3)CN(C)[C@@H]1Cc1cn(C)c3cccc2c13 | 0.999 ± 0.16 | 0.976 ± 0.033 | 0.999 ± 0.03 | 0.968 ± 0.1 | 1 ± 0.04
27 | Oc1ccc(Cl)cc1Cc1cc(Cl)ccc1O | 0.881 ± 0.12 | 0.868 ± 0.0092 | 1.03 ± 0.035 | 0.883 ± 0.17 | 0.953 ± 0.081
28 | COc1ccc2c(c1O)-c1c(OC)c(OC)cc3c1[C@H](C2)N(C)CC3 | 0.993 ± 0.067 | 1.055 ± 0.0071 | 1 ± 0.035 | 0.885 ± 0.089 | 0.926 ± 0.012
